PubChem BioAssay
Calls of active or inactive are those of the source. Unless noted, the rule behind the calls is not given here.

Assays:
[1] = circadian clock period modulators, cell-based, LOPAC library, luminescence reporter (AID 2774); conditions: circadian reporter cells, at 7 µM, actives lie on both sides;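 note: values are relative to mean of DMSO wells on each plate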
[2] = test system: Hepatitis C virus NS3 helicase; test: HCV NS3 helicase inhibitors, primary screen, biochemical, fluorescence polarization, LOPAC1280 library (AID 687035; in the data active = inhibition above about 37%); conditions: Purified HCV NS3 helicase, Cy5-dT15 ssDNA binding fluorescence polarization; stronger effect = higher value; concentration not given here
[3] = Cy5 fluorescence quenching or enhancement artefacts, artefact control for HCV NS3 helicase inhibitor project, biochemical, LOPAC1280 (AID 687037); conditions: Cy5-DNA-NS3h complex fluorescence interference counterscreen
[4] = LFS_MB_P medulloblastoma growth inhibition, cell-based, chromothripsis tumors, cisplatin or BGB combos (AID 1671449; in the data active = inhibition above about 80%;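 note: cells exposed for 96 hours; 0% = vehicle DMSO and 100% = killing by high DMSO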); conditions: LFS_MB_P medulloblastoma cells
[5] = HDN33 neuroblastoma growth inhibition, cell-based, chromothripsis tumors, cisplatin or BGB combos (AID 1671450; in the data active = inhibition above about 80%;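 note: cells exposed to compound for four days; 0% = vehicle DMSO and 100% = cell killing by high DMSO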); conditions: HDN33 neuroblastoma cells, stronger effect = higher value
[6] = ICB984 medulloblastoma cell growth inhibition, synergistic combos for chromothripsis tumors, cisplatin or BGB combos (AID 1671451); conditions: ICB984 medulloblastoma cells, drug combinations, stronger effect = higher value;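 note: cells exposed for 96 hours before readout; 0% = vehicle DMSO and 100% = killing by high DMSO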
[7] = LFS_MB_1R medulloblastoma cell growth inhibition, synergistic combos for chromothripsis tumors, cisplatin or BGB combos (AID 1671452; in the data active = inhibition above about 80%;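 note: cells exposed for 96 hours before readout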); conditions: LFS_MB_1R medulloblastoma cells, stronger effect = higher value
[8] = HTB85 osteosarcoma cell growth inhibition, synergistic combos for chromothripsis tumors, BGB or cisplatin IC20 combos (AID 1671453; in the data active = inhibition above about 80%;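 note: cells exposed for 96 hours before readout; 0% = vehicle DMSO and 100% = high DMSO killing control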); conditions: HTB85 osteosarcoma cells, drug combinations, stronger effect = higher value
[9] = CRL2098 osteosarcoma cell growth inhibition, synergistic combos for chromothripsis tumors, BGB or cisplatin IC20 combos (AID 1671454; in the data active = inhibition above about 80%;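 note: cells exposed for 96 h before readout; 0% = vehicle DMSO and 100% = killing by high DMSO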); conditions: CRL2098 osteosarcoma cells, drug combinations, stronger effect = higher value
[10] = HD-MB03 medulloblastoma cell growth inhibition, synergistic combos for chromothripsis tumors, BGB or cisplatin IC20 combos (AID 1671455; in the data active = inhibition above about 83%;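 note: 0% = vehicle DMSO and 100% = high DMSO as cytotoxic control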); conditions: HD-MB03 medulloblastoma cells, stronger effect = higher value
[11] = MDA-MB-436 breast carcinoma cell growth inhibition, synergistic combos for chromothripsis tumors, BGB or cisplatin combos (AID 1671458); conditions: MDA-MB-436 breast carcinoma growth inhibition, drug combinations, stronger effect = higher value;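 note: cells exposed for 96 hours; 0% = vehicle DMSO and 100% = killing by high DMSO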
[12] = growth inhibition of BT084 medulloblastoma cells, cell-based, ICGC_MB145, cisplatin and BGB IC40 combos (AID 1671461; in the data active = inhibition above about 80%;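 note: cells exposed to drugs for 96 hours; 0% = vehicle DMSO and 100% = high DMSO full killing control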); conditions: drug combinations, stronger effect = higher value
[13] = growth inhibition of RCMB18 medulloblastoma cells, cell-based, cisplatin and BGB IC40 combos (AID 1671462; in the data active = inhibition above about 80%;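 note: cells exposed to compound for four days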); conditions: stronger effect = higher value
[14] = growth inhibition of CRL1545 osteosarcoma cells, cell-based, cisplatin and BGB IC20 combos (AID 1671464; in the data active = inhibition above about 80%;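 note: cells exposed to compound for 96 hours before readout; 0% = vehicle DMSO and 100% = high DMSO killing control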); conditions: stronger effect = higher value
[15] = target: NAD(+) hydrolase SARM1 (Homo sapiens) (UniProt Q6SZW1); test: SARM1 TIR NADase inhibitors, cell lysate, NAD-Glo luminescence (AID 1508614;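 active = compound whose remaining NAD level is above about 45 nM, limit read from the data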;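 note: higher remaining NAD means stronger inhibition of SARM1 NADase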); conditions: SAM-TIR HEK293T lysate NADase, at 1 µM, stronger effect = higher value
Chain of NAD(+) hydrolase SARM1 (Homo sapiens) (Q6SZW1 whole entry, looked up): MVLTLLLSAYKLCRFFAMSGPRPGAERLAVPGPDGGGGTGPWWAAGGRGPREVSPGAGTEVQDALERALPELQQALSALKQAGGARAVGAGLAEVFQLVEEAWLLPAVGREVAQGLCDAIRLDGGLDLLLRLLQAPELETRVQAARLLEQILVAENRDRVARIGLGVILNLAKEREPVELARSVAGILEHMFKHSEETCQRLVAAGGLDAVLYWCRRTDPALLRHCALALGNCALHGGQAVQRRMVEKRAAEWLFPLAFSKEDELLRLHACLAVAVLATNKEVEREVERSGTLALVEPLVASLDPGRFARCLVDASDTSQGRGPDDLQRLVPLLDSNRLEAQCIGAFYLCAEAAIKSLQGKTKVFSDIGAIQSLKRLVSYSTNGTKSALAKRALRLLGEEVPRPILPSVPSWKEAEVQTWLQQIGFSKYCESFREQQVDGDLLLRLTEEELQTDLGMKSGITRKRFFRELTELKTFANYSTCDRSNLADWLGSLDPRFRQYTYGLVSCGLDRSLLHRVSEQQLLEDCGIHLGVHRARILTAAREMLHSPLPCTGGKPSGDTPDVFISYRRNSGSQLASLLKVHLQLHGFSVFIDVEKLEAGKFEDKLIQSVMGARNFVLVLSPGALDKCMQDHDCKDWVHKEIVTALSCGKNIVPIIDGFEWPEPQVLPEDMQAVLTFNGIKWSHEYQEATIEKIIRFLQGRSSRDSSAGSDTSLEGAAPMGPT

[16] = hESC survival regulators, cell-based (AID 493140); conditions: human embryonic stem cell survival screen; stronger effect = higher value;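 note: cells exposed to compounds for four days before counting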
[17] = measured here: combination with BGB IC40, at 0.05 µM
[18] = measured here: with BGB IC20 combination, at 0.5 µM
[19] = measured here: with cisplatin IC20 combination, at 0.5 µM
[20] = measured here: combination with cisplatin, at 0.5 µM

## O=c1[nH]c(=O)n([C@H]2C[C@H](O)[C@@H](CO)O2)cc1Br
[1]
  period change: -0.205 h (inactive)
[2]
  inhibition: -1% (inactive)
[3]
  fluorescence ratio (interference): 1 (inactive)
[4]; at 0.5 µM, stronger effect = higher value
  inhibition: 27% (inactive)
[4]; measured here: combination with BGB IC20, at 0.005 µM
  inhibition: -4.77%
[4]; measured here: combination with BGB IC40, at 0.005 µM
  inhibition: -39.7%
[4]; [17]
  inhibition: -12.1%
[4]; measured here: combination with cisplatin, at 0.5 µM, stronger effect = higher value
  inhibition: 74.8%
[4]; measured here: combination with cisplatin, at 5 µM, stronger effect = higher value
  inhibition: -36%
[5]; BGB combo, at 5 µM
  inhibition: 11.2%
[5]; at 0.5 µM
  inhibition: 21.5% (inactive)
[5]; cisplatin combo, at 5 µM
  inhibition: 2.65%
[5]; [18]
  inhibition: 31.8%
[5]; [19]
  inhibition: 4.43%
[5]; single agent, at 5 µM
  inhibition: 17%
[6]; BGB IC20 combo, at 0.005 µM
  inhibition: -12.2%
[6]; BGB IC40 combo, at 0.005 µM
  inhibition: -50%
[6]; BGB IC40 combo, at 0.05 µM
  inhibition: -16.9%
[6]; at 0.5 µM
  inhibition: -24.2% (inactive)
[6]; cisplatin combo, at 0.05 µM
  inhibition: -21.6%
[6]; cisplatin combo, at 0.5 µM
  inhibition: -35.3%
[6]; cisplatin combo, at 5 µM
  inhibition: -5.29%
[6]; measured here: 5 uM single agent, at 5 µM
  inhibition: -6.23%
[7]; at 0.5 µM
  inhibition: -8.78% (inactive)
[7]; [17]
  inhibition: -9.5%
[7]; [20]
  inhibition: -3.13%
[7]; measured here: combination with cisplatin, at 5 µM
  inhibition: 18.2%
[8]; at 0.5 µM
  inhibition: -5% (inactive)
[8]; measured here: with BGB IC20, at 0.5 µM
  inhibition: -14.3%
[8]; measured here: with BGB IC20, at 5 µM
  inhibition: -8.79%
[8]; measured here: with cisplatin IC20, at 0.5 µM
  inhibition: -8.95%
[8]; measured here: with cisplatin IC20, at 5 µM
  inhibition: 4.02%
[8]; single agent, at 5 µM
  inhibition: 9.21%
[9]; at 0.5 µM
  inhibition: -34.2% (inactive)
[9]; measured here: combination with BGB at IC20, at 0.5 µM
  inhibition: -5.25%
[9]; measured here: combination with cisplatin at IC20, at 0.5 µM
  inhibition: -22.4%
[10]; at 0.5 µM
  inhibition: 14.2% (inactive)
[10]; measured here: combo with BGB at IC20, at 0.5 µM
  inhibition: 14.5%
[10]; measured here: combo with cisplatin at IC20, at 0.5 µM
  inhibition: 32.3%
[11]; at 0.5 µM
  inhibition: -4.92% (inactive)
[11]; measured here: BGB combination, at 0.5 µM
  inhibition: -11.6%
[11]; measured here: BGB combination, at 5 µM
  inhibition: -22.5%
[11]; measured here: cisplatin combination, at 0.5 µM
  inhibition: -2.86%
[11]; measured here: cisplatin combination, at 5 µM
  inhibition: -6.5%
[12]; at 0.5 µM
  inhibition: -8.02% (inactive)
[12]; cisplatin combination, at 0.5 µM
  inhibition: 3.56%
[12]; cisplatin combination, at 5 µM
  inhibition: -1.86%
[12]; measured here: BGB IC40 combination 0.05 uM, at 0.05 µM
  inhibition: -20.2%
[12]; single agent, at 5 µM
  inhibition: -7.12%
[13]; at 0.5 µM
  inhibition: -10.5% (inactive)
[13]; cisplatin combo, at 5 µM
  inhibition: 28.1%
[13]; measured here: BGB IC40 combination, at 0.05 µM
  inhibition: -19.3%
[13]; [20]
  inhibition: 32.5%
[13]; single agent, at 5 µM
  inhibition: -34.1%
[14]; at 0.5 µM
  inhibition: 8.96% (inactive)
[14]; [18]
  inhibition: 3.57%
[14]; [19]
  inhibition: 11.6%
[14]; single agent, at 0.05 µM
  inhibition: -0.752%
[14]; single agent, at 5 µM
  inhibition: 41.5%

## NC(N)=NCCC[C@H](N)C(=O)O
[1]
  period change: -0.2 h (inactive)
[2]
  inhibition: -3% (inactive)
[3]
  fluorescence ratio (interference): 1 (inactive)
[15]
  remaining NAD: 10 nM (inactive)

## CC(=O)[C@@]1(O)CC[C@H]2[C@@H]3CCC4=CC(=O)CC[C@]4(C)[C@H]3CC[C@@]21C
[1]
  period change: 0.035 h (inactive)
[2]
  inhibition: 0% (inactive)
[3]
  fluorescence ratio (interference): 1 (inactive)

## CC(=O)Oc1cc(C(F)(F)F)ccc1C(=O)O
[16]
  survival: 9.25 (inactive)

## NC(=O)c1cn(Cc2c(F)cccc2F)nn1
[2]
  inhibition: -5% (inactive)
[3]
  fluorescence ratio (interference): 1 (inactive)

## CC(=O)OCC(=O)[C@@]1(O)CC[C@H]2[C@@H]3CCC4=CC(=O)C=C[C@]4(C)[C@@]3(F)[C@@H](O)C[C@@]21C
[16]
  survival: 8 (inactive)
[15]
  remaining NAD: 10 nM (inactive)

## C[C@H](NCCc1ccc(O)cc1)[C@H](O)c1ccc(O)cc1
[16]
  survival: 5.58 (inactive)

## CCN[C@H]1CN(CCCOC)S(=O)(=O)c2sc(S(N)(=O)=O)cc21
[16]
  survival: 9.25 (inactive)
[15]
  remaining NAD: 10 nM (inactive)
